RAD54 inh: inhibitors of human RAD54 branch migration | Q92698 | RAD54 Holliday junction branch migration, FAM/BHQ fluorescence | inhibition, % at 10.4 µM | hit rate 0.14% among 360,000 | AID 602329;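 active = mean normalized replicate activity at least 40 and at least half of replicates scoring 40 or more; inconclusive = only one of the two criteria met; inactive = mean below 40 and under half of replicates reaching 40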;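 also: 0% = median of neutral control wells and 100% = median of positive control wells; inhibitors cause a drop in the FAM fluorescence signal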
Target sequence (Q92698 whole entry, looked up): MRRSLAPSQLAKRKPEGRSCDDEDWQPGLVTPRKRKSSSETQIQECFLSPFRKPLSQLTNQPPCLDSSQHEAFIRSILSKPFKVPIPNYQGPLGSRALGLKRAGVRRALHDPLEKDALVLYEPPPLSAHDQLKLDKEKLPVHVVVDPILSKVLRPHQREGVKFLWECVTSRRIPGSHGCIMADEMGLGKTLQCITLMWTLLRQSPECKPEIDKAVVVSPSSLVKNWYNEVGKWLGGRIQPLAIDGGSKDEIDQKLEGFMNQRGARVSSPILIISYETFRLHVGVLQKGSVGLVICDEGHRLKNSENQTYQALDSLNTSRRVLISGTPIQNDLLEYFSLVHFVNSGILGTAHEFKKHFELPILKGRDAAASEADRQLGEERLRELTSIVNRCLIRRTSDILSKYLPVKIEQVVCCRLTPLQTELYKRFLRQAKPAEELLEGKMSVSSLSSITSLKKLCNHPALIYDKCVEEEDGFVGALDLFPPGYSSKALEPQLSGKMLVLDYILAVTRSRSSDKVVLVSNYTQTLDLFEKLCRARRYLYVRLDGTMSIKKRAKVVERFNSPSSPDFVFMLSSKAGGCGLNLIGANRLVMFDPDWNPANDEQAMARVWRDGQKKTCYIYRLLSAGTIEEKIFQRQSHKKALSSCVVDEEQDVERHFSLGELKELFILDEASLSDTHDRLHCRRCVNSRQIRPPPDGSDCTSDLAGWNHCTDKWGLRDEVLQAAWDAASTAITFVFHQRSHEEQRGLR
Myeloid diff 2: myeloid differentiation induction. ER-HoxA9 myeloid progenitors, lysozyme-GFP differentiation, flow cytometry. calls only at 10 µM. hit rate 1% among 360,000;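 active = normalized GFP-positive differentiation at or above the plate's own cutoff, the solvent-only control mean plus 3 SD; inconclusive = no clear call, values can overlap the other calls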;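 also: cells exposed to compound for four days before flow analysis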
ABCB6 inh 2: human ABCB6 transporter inhibition. Q9NP58. K562-ABCB6 porphyrin accumulation, flow cytometry, 1 h; hits give low values. fluorescence ratio to DMSO, % at 10 µM. hit rate 0.19% among 360,000. AID 602162;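 active = fluorescence ratio to DMSO below 75%, the collection mean minus 3 SD; inconclusive = too few cells collected in the well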;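 also: signal is porphyrin accumulated inside mitochondria; 100% equals median channel fluorescence of DMSO control wells; lower ratio means ABCB6 inhibition with less porphyrin fluorescence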
Vif imaging: HIV Vif inhibition | hit rate 0.35% among 340,000 | inhibition, % at 7.49 µM | HEK293T cells, Vif self-association by quenched fluorescence, imaging, 24 h; in the data active = inhibition above about 50%, passing the limit was not always enough; inconclusive = no clear call, values can overlap the other calls; inactive = below about 31%
N-glyco inh: N-linked glycosylation inhibition | D54 ERlucT glycosylation luciferase reporter, 24 h; percent of 100 nM tunicamycin response | reporter increase, % at 12.5 µM | hit rate 0.23% among 360,000 | AID 588692;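 active = mean luciferase reporter signal, scaled so untreated is 0 and the glycosylation-blocking control 100, at or above a set limit in every replicate; inconclusive = mean reaches the limit but not every replicate does; inactive = mean below the limit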;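 also: luciferase carries N-glycosylation sites so blocking glycosylation raises the light; 0% = median of neutral control wells and 100% = median of 100 nM tunicamycin wells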
Starred values were filed as active, the others as inactive; i = inactive; u = inconclusive; x = no result shown; + = active, no number; ! = a repeat was not active. Only some compounds are listed: those with a hit (about 1.6% of all), similar ones and a draw of the others.

SMILES | RAD54 inh | Myeloid diff 2 | ABCB6 inh 2 | Vif imaging | N-glyco inh
Cc1ccc[n+](CC(=O)/C=C2\N(C)c3ccccc3C2(C)C)c1 | -1 | i | 104 | 4 | 0
CCOC(=O)c1c(C)nc2c(c1-c1cc(OC)ccc1OC)C(=O)c1ccccc1-2 | -6 | i | 102 | -5 | 0
Cc1ccc(S(=O)(=O)Nc2ccc3c(c2)C(=O)N([C@@H](C)CO)C[C@H](C)[C@H](CN(C)S(=O)(=O)c2c(C)noc2C)OCCCC[C@@H](C)O3)cc1 | 0 | x | x | x | x
Cc1nn2c(COc3ccc(NC(=O)c4ccccc4Cl)cc3)nnc2c2ccccc12 | 2 | + | 93 | 99* | 9
CN(Cc1ccccc1)C(=O)c1ccc(NC(=O)Cc2cccc(NC(=O)C3CCCN(C(=O)C4CCCC4)C3)c2)cc1 (stereo unspecified) | 7 | i | 98 | 16 | 1
COc1ccc(C2c3ccc(O)cc3Oc3ncn(Cc4ccco4)c(=N)c32)cc1OC (stereo unspecified) | -7 | i | 102 | -2 | 0
CS(=O)(=O)Nc1ccc(C2=NN(S(C)(=O)=O)C(c3ccccc3)C2)cc1 (stereo unspecified) | 1 | i | 93 | 1 | 1
O=C(c1cccc(F)c1)N1CCC2(CC1)NCCc1[nH]cnc12 | 3 | + | 98 | 4 | 4
CO[C@H]1CN(C)C(=O)c2cc(NC(=O)Nc3ccccc3)ccc2OC[C@H](C)N(C(=O)CN(C)C)C[C@H]1C | -2 | x | x | x | x
CCCn1nnnc1SCC(=O)N1CCCCC1 | -4 | i | 87 | 57* | 0
CCCCCCCCCCCCCCCC[n+]1ccc(/C=N/O)cc1 | x | u | 100 | -4 | 87*
O=C(Nc1ccc([N+](=O)[O-])cc1)c1cc(Cl)sc1Cl | -1 | + | 93 | 1 | -6
O=C(NC1CCCC1)[C@H]1[C@H](CO)[C@H]2Cn3c(ccc(C4=CCCC4)c3=O)[C@@H]1N2C(=O)c1ccccc1 | -5 | x | x | x | x
CCOc1ccc(NC(=O)CCNS(=O)(=O)c2ccc3c(c2)c(=O)n(C)c(=O)n3C)cc1 | -3 | i | 98 | -2 | -2
S=c1nc[nH]c2nc[nH]c12 | -1 | i | 101 | -3 | 247*
Cc1ccc(C(=O)N/C(=C\c2cccs2)C(=O)NCCc2c[nH]c3ccccc23)cc1 | x | i | 97 | -5 | 42*
COc1ccc(CN(C)C[C@H]2Oc3ccc(NC(=O)Nc4ccccc4)cc3C(=O)N([C@H](C)CO)C[C@H]2C)cc1 | -3 | x | x | x | x
COc1ccc(-c2[nH]ncc2N=Nc2cc(C)cc(C)c2)cc1 | x | + | 101 | -5 | 20
CCCNC(=O)Nc1ccc2c(c1)OC[C@H](C)N(C(=O)C1CCOCC1)C[C@H](C)[C@H](OC)CN(C)C2=O | -6 | x | x | x | x
CC1CCCC(C)N1C(=O)c1cc(-c2ccco2)on1 (stereo unspecified) | -4 | + | 100 | -1 | 3
COc1ccc(C=C(c2nc3ccccc3s2)c2nc3ccccc3s2)cc1O | -1 | i | 122 | -1 | 29*
CN1CCN(C(=O)C[C@@H]2CC[C@H]3[C@@H](COC[C@@H](O)CN3S(=O)(=O)c3cccc(F)c3)O2)CC1 | -4 | x | x | x | x
CCCCCCSc1cc(-c2nc3cc(C)ccn3c2NCCCC)ccc1OC | -14 | +! | 106 | -10 | -5
Cn1c(=O)c2c(nc(CN3CCN(Cc4ccccc4)CC3)n2Cc2cccc(Cl)c2)n(C)c1=O | -2 | i | 94 | x | 1
COc1ccc(C(=O)/C=C/c2ccc(OC)c(O)c2)c(F)c1 | -6 | i | 103 | -3 | 55*
SMILES | RAD54 inh | Myeloid diff 2 | ABCB6 inh 2 | Vif imaging | N-glyco inh
CCNC(=O)[C@@H]1[C@@H](CO)[C@@H]2Cn3c(ccc(C4=CCCC4)c3=O)[C@@H]2N1C(=O)C1CC1 | -1 | x | x | x | x
CC(C)c1nc(SCC(=O)c2c[nH]c3ccccc23)n[nH]1 | -18 | i | 97 | 6 | 1
C[C@H](CO)N1C[C@H](C)[C@@H](CN(C)C(=O)Nc2cccc3ccccc23)OCCCC[C@H](C)Oc2ccc(NS(=O)(=O)c3cccs3)cc2C1=O | -22 | x | x | x | x
Cc1ccc(C#CC[N+](C)(C)CC#Cc2ccccc2)cc1 | x | i | 97 | 1 | 7
O=C(N/N=C/c1ccccc1C(=O)O)c1ccc(COc2cccc3cccnc23)cc1 | x | + | 101 | 0 | -1
COc1ccc(OC)c(COC(=O)c2cc([N+](=O)[O-])ccc2N2CCOCC2)c1 | 2 | u | 99 | -24 | 7
Cc1ccc(C)c(N2CCN(C(=O)Cn3cccc3)CC2)c1 | -14 | i | 101 | 4 | 1
O=C(CCN1CCCCC1)N[C@@H]1CC[C@H](CCn2cc(-c3ccccc3)nn2)O[C@H]1CO | 10 | x | x | x | x
COc1ccc(NC(=O)N(C)C[C@@H]2Oc3ccc(NS(=O)(=O)c4ccc(Cl)cc4)cc3CC(=O)N([C@H](C)CO)C[C@@H]2C)cc1 | -3 | x | x | x | x
Cc1c(C(c2ccccc2O)c2c(C)n(C)n(-c3ccccc3)c2=O)c(=O)n(-c2ccccc2)n1C | -7 | + | 98 | -10 | -1
COc1ccc(-c2nc(C(N)=O)c3[nH]c(=O)n(-c4cccc(Cl)c4)c3n2)cc1OC | 8 | x | 128 | 11 | 36*
Cc1c(C)c2ccc(OS(C)(=O)=O)c(C)c2oc1=O | x | i | 69* | -4 | 0
COC(=O)[C@H](Cc1ccccc1)NC(=O)[C@@H](N)CC(=O)OCc1ccccc1 | -12 | + | 88 | 0 | 2
CC(=O)c1cccc(-c2ccnc3c2CC(C(=O)NCc2ccccc2)O3)c1 (stereo unspecified) | -4 | u | 99 | 35 | 20
Cc1cccc(C)c1NC(=O)Cn1cnc2c(=O)n(C)c(=O)n(C)c21 | 6 | i | 93 | 10 | 0
CCOC(=O)NC(=O)CSc1nc(C)cc(C(F)(F)F)c1C#N | -18 | + | 143 | -6 | 0
NC(=O)C1CCN(c2nc(-c3ccc(F)cc3)cs2)CC1 | 3 | + | 101 | -3 | 0
CCN1/C(=C/c2ccc3ccccc3[n+]2CC)C=Cc2ccccc21 | 71* | u | 455 | -24 | 85*
CCOc1cc(C(=S)N2CCOCC2)ccc1OC | -11 | i | 98 | 66* | -1
CC(Cl)C(=O)N1c2ccccc2CCc2ccccc21 (stereo unspecified) | 4 | i | 97 | -1 | 0
COC(=O)c1ccc(Oc2coc3cc(OCc4cnn(-c5ccccc5)c4)ccc3c2=O)cc1 | -11 | i | 93 | 142* | 3
COc1ccc(-c2nc3c4ccccc4ccn3c2CC2CCCCC2)cc1OC | 1 | + | 198 | x | -3
COc1cc(/C=C/c2nc3ccccc3s2)cc(OC)c1O | x | + | 107 | 2 | 1
C[C@@H](NC(=O)C[C@@H]1C=C[C@H](NC(=O)Cc2ccccn2)[C@@H](CO)O1)c1ccccc1 | 4 | x | x | x | x

From PubChem BioAssay
